PubChem BioAssay (EPA / NIEHS)
Records with an inconclusive call do not appear. A structure can be active in one record and inactive in another. Calls of active or inactive are those of the source. How the source made its calls, unless noted: active means hit-call score of the fitted dose curve at least 0.9, where 1 is the maximum; inactive means score below 0.9.

Legend:
[1] = read-out: Intercellular Adhesion Molecule 1 (ICAM1), ICAM1 (gene 3383); experiment: BSK_3C_ICAM1: BioMAP Diversity Plus: 3C Assay for Intercellular Adhesion Molecule 1 (ICAM1) Biomarker Activity (AID 2283003); conditions: primary human endothelial cells (HUVEC); actives raise or lower the signal
In short: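 Human vascular endothelial primary cells, 3C conditions, 24 h treatment. ICAM-1 by ELISA.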

[2] = BSK_3C_Proliferation: Cell Proliferation Assessment in the BioMAP Diversity Plus: 3C Assay (AID 2283006); conditions: primary human endothelial cells (HUVEC);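 on AC50: potency may reflect either rise or fall in cell number versus DMSO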
In short: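 Proliferation of human vascular endothelial primary cells after 48 h dosing, quantified as SRB-stained protein at 560 nm relative to DMSO.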

[3] = molecular target: Peroxisome proliferator-activated receptor gamma (Homo sapiens) (UniProt P37231); experiment: ATG_PPARg_TRANS: Attagene TRANS-FACTORIAL HepG2 Assay for human Peroxisome Proliferator-activated Receptor-gamma (PPARg) (AID 2283007; active means hit-call score of the fitted dose curve at least 0.9, where 1 is the maximum)
In short: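 Twenty-four hours after chemical dosing of transiently transfected HepG2 cells, isolated RNA was converted to cDNA, reporter sequences amplified and 6-FAM-labelled, then HpaI-digested and analysed by capillary electrophoresis. Signal increase against DMSO was fitted.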

[4] = molecular target: Nuclear receptor subfamily 1 group I member 2 (Homo sapiens) (UniProt O75469); experiment: ATG_PXR_TRANS: Attagene TRANS-FACTORIAL HepG2 Assay for human Pregnane X Receptor (PXR) (AID 2283008; active means hit-call score of the fitted dose curve at least 0.9, where 1 is the maximum)
In short: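 HepG2 cells transiently transfected with multiple reporter units, here a PXR-GAL4 chimera driving a GAL4-UAS reporter; 24 h compound exposure. Reporter mRNA measured by RT-PCR, FAM labelling and capillary electrophoresis; gain of signal fitted against DMSO baseline.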

[5] = molecular target: human RAR-related Orphan Receptor beta (RORb), RORB (gene 6096) (UniProt Q92753); experiment: ATG_RORb_TRANS: Attagene TRANS-FACTORIAL HepG2 Assay for human RAR-related Orphan Receptor beta (RORb) (AID 2283010; active means hit-call score of the fitted dose curve at least 0.9, where 1 is the maximum)
In short: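 In this TRANS-format test, human HepG2 cells express chimeric NR-Gal4 fusion proteins driving GAL4-UAS reporters. After 24 h dosing, reporter transcripts are measured by fluorescent RT-PCR/capillary electrophoresis, with DMSO as negative control.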

[6] = molecular target: Retinoic acid receptor RXR-alpha (Homo sapiens) (UniProt P19793); experiment: ATG_RXRa_TRANS: Attagene TRANS-FACTORIAL HepG2 Assay for human Retinoid X Receptor alpha (RXRa) (AID 2283012; active means hit-call score of the fitted dose curve at least 0.9, where 1 is the maximum)
In short: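 Cells (HepG2) carried transiently transfected GAL4-responsive reporter units. Following a 24 h chemical incubation, reporter mRNA induction was read via RT-PCR fragment analysis; DMSO served as negative control and baseline.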

[7] = read-out: E-selectin (Homo sapiens) (UniProt P16581); experiment: BSK_3C_Eselectin: BioMAP Diversity Plus: 3C Assay for Eselectin Biomarker Activity (AID 2283015); conditions: primary human endothelial cells (HUVEC); actives raise or lower the signal
In short: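 HUVEC, 3C stimulation; compound exposure 24 h; E-selectin by ELISA; gain- or loss-of-signal fitted bidirectionally vs DMSO baseline.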

[8] = read-out: Interleukin-1 alpha (IL1a), IL1A (gene 3552); experiment: BSK_BE3C_IL1a: BioMAP Diversity Plus: BE3C Assay for Interleukin-1 alpha (IL1a) Biomarker Activity (AID 2283016); conditions: primary human bronchial epithelial cells; actives raise or lower the signal
In short: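 Cultures of primary human bronchial epithelial cells receive test chemical. After 24 h, IL-1a is quantified by ELISA, while parallel wells are fixed in TCA and SRB-stained for total protein. Changes in either direction are fitted relative to DMSO.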

[9] = read-out: Monocyte Chemoattractant Protein-1 (MCP1), CCL2 (gene 6347); experiment: BSK_3C_MCP1: BioMAP Diversity Plus: 3C Assay for Monocyte Chemoattractant Protein-1 (MCP1) Biomarker Activity (AID 2283017); conditions: primary human endothelial cells (HUVEC); actives raise or lower the signal
In short: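 HUVEC, 3C system; 24 h chemical exposure; MCP-1 by ELISA; bidirectional curve fit vs DMSO baseline.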

[10] = read-out: Monocyte Chemoattractant Protein-1 (MCP1), CCL2 (gene 6347); experiment: BSK_4H_MCP1: BioMAP Diversity Plus: 4H Assay for Monocyte Chemoattractant Protein-1 (MCP1) Biomarker Activity (AID 2283018); conditions: primary human endothelial cells (HUVEC); actives raise or lower the signal
In short: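 Readout: MCP-1 ELISA on compound-treated HUVEC, sampled 24 h post-dosing. Baseline and negative control DMSO; bidirectional fit. Overt toxicity checked alongside by sulforhodamine B protein staining at time of biomarker measurement.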

[11] = read-out: Interleukin-8 (IL8), CXCL8 (gene 3576); experiment: BSK_3C_IL8: BioMAP Diversity Plus: 3C Assay for Interleukin-8 (IL8) Biomarker Activity (AID 2283020); conditions: primary human endothelial cells (HUVEC); actives raise or lower the signal
In short: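 Human vascular endothelial cells (umbilical vein) in the 3C system; IL-8 level detected by ELISA at 24 h post-dose, with DMSO as baseline.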

[12] = read-out: Monokine induced gamma interferon (MIG), CXCL9 (gene 4283); experiment: BSK_3C_MIG: BioMAP Diversity Plus: 3C Assay for Monokine induced gamma interferon (MIG) Biomarker Activity (AID 2283021); conditions: primary human endothelial cells (HUVEC); actives raise or lower the signal;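 on AC50: MIG protein level measured by immunoassay in the treated endothelial cultures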
In short: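 After 24 h of treatment, human umbilical vein endothelial cultures (3C system) had their MIG biomarker level determined by ELISA, with DMSO serving as negative control.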

[13] = molecular target: human Vitamin D Receptor (VDR), VDR (gene 7421) (UniProt P11473); experiment: ATG_VDR_TRANS: Attagene TRANS-FACTORIAL HepG2 Assay for human Vitamin D Receptor (VDR) (AID 2283022; active means hit-call score of the fitted dose curve at least 0.9, where 1 is the maximum)
In short: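 RT-PCR/capillary electrophoresis read-out of reporter mRNA induction in transiently transfected HepG2; 24 h dosing; chimeric NR-Gal4 (TRANS format); gain-of-signal fit against DMSO baseline.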

[14] = molecular target: Retinoic acid receptor alpha (Homo sapiens) (UniProt P10276); experiment: ATG_RARa_TRANS: Attagene TRANS-FACTORIAL HepG2 Assay for human Retinoic Acid Receptor alpha (RARa) (AID 2283005; active means hit-call score of the fitted dose curve at least 0.9, where 1 is the maximum)
In short: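 HepG2 transiently transfected with multiplex GAL4-UAS reporter units including a human RARa–GAL4 chimera; 24 h compound exposure. Reporter mRNA quantified by RT-PCR, 6-FAM labeling and capillary electrophoresis; gain of signal versus DMSO.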

[15] = molecular target: human RAR-related Orphan Receptor gamma (RORg), RORC (gene 6097) (UniProt P51449); experiment: ATG_RORg_TRANS: Attagene TRANS-FACTORIAL HepG2 Assay for human RAR-related Orphan Receptor gamma (RORg) (AID 2283011; active means hit-call score of the fitted dose curve at least 0.9, where 1 is the maximum)
In short: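 Transient MRTU transfection of HepG2 (TRANS format, exogenous NR-Gal4 chimera). 24 h dosing. Total RNA → oligo(dT) RT → PCR → 6-FAM labelling → HpaI cut → CE. Gain vs DMSO.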

[16] = molecular target: human Peroxisome Proliferator-activated Receptor delta (PPARd), PPARD (gene 5467) (UniProt Q03181); experiment: ATG_PPARd_TRANS: Attagene TRANS-FACTORIAL HepG2 Assay for human Peroxisome Proliferator-activated Receptor delta (PPARd) (AID 2283002; active means hit-call score of the fitted dose curve at least 0.9, where 1 is the maximum)
In short: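 Fluorescence from capillary electrophoresis of labelled RT-PCR reporter fragments gives the signal; DMSO sets baseline. Cells: HepG2 transiently carrying GAL4-UAS reporter units plus chimeric nuclear receptor-Gal4 proteins, exposed to chemicals for 24 h.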

[17] = molecular target: human Retinoic Acid Receptor gamma (RARg), RARG (gene 5916) (UniProt P13631); experiment: ATG_RARg_TRANS: Attagene TRANS-FACTORIAL HepG2 Assay for human Retinoic Acid Receptor gamma (RARg) (AID 2283009; active means hit-call score of the fitted dose curve at least 0.9, where 1 is the maximum)
In short: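 HepG2, RARg-GAL4 TRANS system, 24 h exposure; reporter mRNA by RT-PCR + CE fluorescence; increase over DMSO.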

[18] = molecular target: human Retinoid X Receptor beta (RXRb), RXRB (gene 6257) (UniProt P28702); experiment: ATG_RXRb_TRANS: Attagene TRANS-FACTORIAL HepG2 Assay for human Retinoid X Receptor beta (RXRb) (AID 2283013; active means hit-call score of the fitted dose curve at least 0.9, where 1 is the maximum)
In short: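 Multiplexed TRANS reporter assay in HepG2; 24 h dosing; reporter mRNA by RT-PCR/CE fluorescence; gain-of-signal relative to DMSO.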

[19] = molecular target: human Thyroid Receptor alpha (THRa1), THRA (gene 7067) (UniProt P10827); experiment: ATG_THRa1_TRANS: Attagene TRANS-FACTORIAL HepG2 Assay for human Thyroid Receptor alpha (THRa1) (AID 2283014; active means hit-call score of the fitted dose curve at least 0.9, where 1 is the maximum)
In short: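 Transient HepG2 transfection, NR-Gal4 chimera driving GAL4-UAS reporters; 24 h compound exposure; total RNA, oligo(dT) RT, PCR, fluorescent primer extension, capillary electrophoresis. Upward direction vs DMSO control.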

[20] = read-out: Human Leukocyte Antigen - DR isotype (HLADR), HLA-DRA (gene 3122); experiment: BSK_3C_HLADR: BioMAP Diversity Plus: 3C Assay for Human Leukocyte Antigen - DR isotype (HLADR) Biomarker Activity (AID 2283019); conditions: primary human endothelial cells (HUVEC); actives raise or lower the signal
In short: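 HUVEC, 3C stimulation, 24 h post-dose; HLA-DR by ELISA; bidirectional curve fit vs DMSO baseline; gain or loss of signal scored.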

Measured: AC50

Chain of human RAR-related Orphan Receptor gamma (RORg), RORC (gene 6097) (P51449 whole entry, looked up, the tested form may be a part): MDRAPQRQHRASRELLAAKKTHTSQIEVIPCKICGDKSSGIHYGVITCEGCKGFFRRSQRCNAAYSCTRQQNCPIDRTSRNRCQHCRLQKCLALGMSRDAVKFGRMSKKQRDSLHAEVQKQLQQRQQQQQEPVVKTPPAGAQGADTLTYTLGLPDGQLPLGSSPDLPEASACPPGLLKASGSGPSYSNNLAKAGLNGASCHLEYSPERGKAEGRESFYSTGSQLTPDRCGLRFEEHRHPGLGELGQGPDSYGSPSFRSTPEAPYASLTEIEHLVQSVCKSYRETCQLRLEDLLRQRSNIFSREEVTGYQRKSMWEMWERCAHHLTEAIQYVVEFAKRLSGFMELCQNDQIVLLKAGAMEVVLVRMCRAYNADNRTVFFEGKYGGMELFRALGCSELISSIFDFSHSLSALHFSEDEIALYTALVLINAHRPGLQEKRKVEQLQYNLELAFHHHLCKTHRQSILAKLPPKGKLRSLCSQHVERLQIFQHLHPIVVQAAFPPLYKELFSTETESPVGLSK
Chain of human Vitamin D Receptor (VDR), VDR (gene 7421) (P11473 whole entry, looked up, the tested form may be a part): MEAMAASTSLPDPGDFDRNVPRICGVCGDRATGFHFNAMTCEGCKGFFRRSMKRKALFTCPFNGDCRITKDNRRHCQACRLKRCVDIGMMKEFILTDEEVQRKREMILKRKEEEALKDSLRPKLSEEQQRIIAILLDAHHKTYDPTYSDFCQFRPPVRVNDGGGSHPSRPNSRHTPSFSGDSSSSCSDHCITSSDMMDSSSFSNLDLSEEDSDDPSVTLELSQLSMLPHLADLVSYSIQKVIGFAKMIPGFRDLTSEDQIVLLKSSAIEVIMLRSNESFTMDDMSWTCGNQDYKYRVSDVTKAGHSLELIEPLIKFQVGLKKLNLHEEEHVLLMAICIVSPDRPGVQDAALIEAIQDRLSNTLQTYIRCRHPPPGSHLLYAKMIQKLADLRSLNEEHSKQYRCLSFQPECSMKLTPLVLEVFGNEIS
Chain of human Retinoic Acid Receptor gamma (RARg), RARG (gene 5916) (P13631 whole entry, looked up, the tested form may be a part): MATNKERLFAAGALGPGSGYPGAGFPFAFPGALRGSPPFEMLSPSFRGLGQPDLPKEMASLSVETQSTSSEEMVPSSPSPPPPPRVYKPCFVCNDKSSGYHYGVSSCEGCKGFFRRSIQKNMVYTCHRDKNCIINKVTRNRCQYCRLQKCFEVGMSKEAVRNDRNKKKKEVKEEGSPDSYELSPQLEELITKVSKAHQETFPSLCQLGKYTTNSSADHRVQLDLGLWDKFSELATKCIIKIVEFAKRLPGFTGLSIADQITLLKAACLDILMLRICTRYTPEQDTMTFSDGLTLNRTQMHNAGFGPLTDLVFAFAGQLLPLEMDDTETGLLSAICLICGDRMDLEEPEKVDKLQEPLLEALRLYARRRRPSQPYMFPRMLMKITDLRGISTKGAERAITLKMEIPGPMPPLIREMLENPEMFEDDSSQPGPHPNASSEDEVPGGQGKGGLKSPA
Chain of human RAR-related Orphan Receptor beta (RORb), RORB (gene 6096) (Q92753 whole entry, looked up, the tested form may be a part): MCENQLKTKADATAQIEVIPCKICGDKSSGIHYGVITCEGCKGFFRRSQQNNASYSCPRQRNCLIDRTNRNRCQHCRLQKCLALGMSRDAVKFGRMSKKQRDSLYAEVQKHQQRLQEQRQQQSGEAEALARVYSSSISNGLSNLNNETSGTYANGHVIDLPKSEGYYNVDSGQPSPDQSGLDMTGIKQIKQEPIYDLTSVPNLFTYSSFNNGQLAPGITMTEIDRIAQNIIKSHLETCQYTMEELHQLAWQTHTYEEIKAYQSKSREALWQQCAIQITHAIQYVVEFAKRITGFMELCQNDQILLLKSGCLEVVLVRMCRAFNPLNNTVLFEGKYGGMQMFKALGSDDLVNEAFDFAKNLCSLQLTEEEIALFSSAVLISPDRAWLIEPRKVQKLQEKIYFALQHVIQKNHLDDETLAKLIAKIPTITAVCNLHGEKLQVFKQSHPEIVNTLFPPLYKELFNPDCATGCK
Chain of human Peroxisome Proliferator-activated Receptor delta (PPARd), PPARD (gene 5467) (Q03181 whole entry, looked up, the tested form may be a part): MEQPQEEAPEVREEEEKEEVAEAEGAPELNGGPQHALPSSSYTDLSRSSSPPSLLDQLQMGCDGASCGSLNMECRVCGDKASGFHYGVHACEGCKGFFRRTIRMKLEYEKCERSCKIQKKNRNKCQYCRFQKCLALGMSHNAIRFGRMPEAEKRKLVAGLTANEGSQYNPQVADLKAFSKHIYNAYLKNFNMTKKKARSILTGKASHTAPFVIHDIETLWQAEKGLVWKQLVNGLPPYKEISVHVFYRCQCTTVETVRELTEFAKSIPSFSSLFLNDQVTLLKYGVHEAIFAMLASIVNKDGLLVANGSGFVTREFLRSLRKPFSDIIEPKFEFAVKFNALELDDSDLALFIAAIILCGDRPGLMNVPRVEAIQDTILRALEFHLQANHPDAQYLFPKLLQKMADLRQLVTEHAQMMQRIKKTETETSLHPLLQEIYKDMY
Chain of Nuclear receptor subfamily 1 group I member 2 (Homo sapiens) (O75469 whole entry, looked up, the tested form may be a part): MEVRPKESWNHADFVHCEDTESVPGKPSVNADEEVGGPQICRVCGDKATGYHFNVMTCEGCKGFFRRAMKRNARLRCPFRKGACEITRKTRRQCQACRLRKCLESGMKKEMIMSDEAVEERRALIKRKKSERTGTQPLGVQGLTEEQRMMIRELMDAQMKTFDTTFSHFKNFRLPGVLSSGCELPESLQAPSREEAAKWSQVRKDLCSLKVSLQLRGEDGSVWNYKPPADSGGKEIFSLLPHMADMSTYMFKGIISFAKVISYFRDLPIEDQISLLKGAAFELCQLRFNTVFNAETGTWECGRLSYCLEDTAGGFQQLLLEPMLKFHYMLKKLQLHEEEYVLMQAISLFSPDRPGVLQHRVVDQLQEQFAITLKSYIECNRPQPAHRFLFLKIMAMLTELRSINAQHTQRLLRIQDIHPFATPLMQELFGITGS
Chain of human Retinoid X Receptor beta (RXRb), RXRB (gene 6257) (P28702 whole entry, looked up): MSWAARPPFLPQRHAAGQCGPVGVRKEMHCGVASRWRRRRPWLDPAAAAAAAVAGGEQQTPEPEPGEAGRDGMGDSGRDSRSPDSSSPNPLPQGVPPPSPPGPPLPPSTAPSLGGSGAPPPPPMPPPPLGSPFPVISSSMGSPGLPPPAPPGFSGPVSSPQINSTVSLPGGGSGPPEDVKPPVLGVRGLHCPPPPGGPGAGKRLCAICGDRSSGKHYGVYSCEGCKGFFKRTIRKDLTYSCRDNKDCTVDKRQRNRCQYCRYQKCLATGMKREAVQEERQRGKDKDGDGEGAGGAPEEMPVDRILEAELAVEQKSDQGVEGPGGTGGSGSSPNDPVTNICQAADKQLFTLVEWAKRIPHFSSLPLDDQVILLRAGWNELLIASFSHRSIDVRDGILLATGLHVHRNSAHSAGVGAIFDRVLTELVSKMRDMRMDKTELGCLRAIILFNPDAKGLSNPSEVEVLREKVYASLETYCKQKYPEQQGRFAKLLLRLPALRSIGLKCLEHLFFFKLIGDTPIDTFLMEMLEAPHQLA
Chain of E-selectin (Homo sapiens) (P16581 whole entry, looked up): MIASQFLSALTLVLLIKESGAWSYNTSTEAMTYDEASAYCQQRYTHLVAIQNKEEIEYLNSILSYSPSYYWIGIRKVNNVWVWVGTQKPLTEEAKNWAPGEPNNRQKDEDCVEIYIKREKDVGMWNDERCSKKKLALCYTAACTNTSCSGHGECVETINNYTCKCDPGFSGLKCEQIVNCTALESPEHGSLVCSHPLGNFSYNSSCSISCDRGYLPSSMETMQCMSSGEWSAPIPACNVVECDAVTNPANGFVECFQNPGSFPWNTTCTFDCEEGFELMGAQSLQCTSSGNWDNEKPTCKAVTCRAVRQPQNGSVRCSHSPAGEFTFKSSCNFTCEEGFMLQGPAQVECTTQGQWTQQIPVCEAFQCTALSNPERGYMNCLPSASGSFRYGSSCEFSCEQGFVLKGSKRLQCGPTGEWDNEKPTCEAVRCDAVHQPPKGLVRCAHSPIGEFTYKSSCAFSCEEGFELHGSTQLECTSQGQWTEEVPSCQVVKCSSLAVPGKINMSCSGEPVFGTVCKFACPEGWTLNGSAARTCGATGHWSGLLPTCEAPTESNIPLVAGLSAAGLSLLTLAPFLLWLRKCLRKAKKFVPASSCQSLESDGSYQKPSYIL
Chain of human Thyroid Receptor alpha (THRa1), THRA (gene 7067) (P10827 whole entry, looked up, the tested form may be a part): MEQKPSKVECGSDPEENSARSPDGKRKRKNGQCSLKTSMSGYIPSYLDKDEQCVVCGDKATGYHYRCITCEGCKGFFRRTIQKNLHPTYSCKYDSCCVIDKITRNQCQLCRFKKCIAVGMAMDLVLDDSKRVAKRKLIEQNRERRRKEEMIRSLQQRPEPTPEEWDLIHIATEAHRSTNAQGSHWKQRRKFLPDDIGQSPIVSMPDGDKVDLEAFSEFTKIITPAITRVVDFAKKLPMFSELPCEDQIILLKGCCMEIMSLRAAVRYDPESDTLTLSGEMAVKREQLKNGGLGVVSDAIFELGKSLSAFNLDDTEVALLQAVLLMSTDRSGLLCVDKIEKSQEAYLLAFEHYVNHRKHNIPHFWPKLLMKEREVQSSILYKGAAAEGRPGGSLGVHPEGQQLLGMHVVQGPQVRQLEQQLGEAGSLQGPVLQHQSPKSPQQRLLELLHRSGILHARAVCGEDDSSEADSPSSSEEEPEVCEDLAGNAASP
Chain of Retinoic acid receptor RXR-alpha (Homo sapiens) (P19793 whole entry, looked up, the tested form may be a part): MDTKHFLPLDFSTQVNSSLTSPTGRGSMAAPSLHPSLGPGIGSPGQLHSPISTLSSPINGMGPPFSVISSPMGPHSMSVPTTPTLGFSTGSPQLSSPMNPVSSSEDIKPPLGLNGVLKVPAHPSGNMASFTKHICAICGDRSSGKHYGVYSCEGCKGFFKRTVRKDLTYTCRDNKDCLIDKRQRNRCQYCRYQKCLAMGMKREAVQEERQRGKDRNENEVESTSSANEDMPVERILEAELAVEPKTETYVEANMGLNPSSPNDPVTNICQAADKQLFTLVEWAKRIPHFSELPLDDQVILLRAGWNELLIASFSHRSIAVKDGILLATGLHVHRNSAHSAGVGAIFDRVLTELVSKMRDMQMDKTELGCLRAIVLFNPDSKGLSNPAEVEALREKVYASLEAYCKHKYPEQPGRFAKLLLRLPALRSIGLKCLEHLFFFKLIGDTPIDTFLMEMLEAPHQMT

CN1CCN(c2ccccc2/C=C2\SCCN(c3ccc(Cl)c(Cl)c3)C2=O)CC1
active: [2] 5.3 µM | [3] 0.865 µM | [4] 3.7 µM | [8] 30.9 µM | [9] 7.36 µM | [10] 20 µM | [11] 3.55 µM
inactive: [1] | [5] | [6] | [7] | [12] | [13]

CCOC(=O)CC(O)(CC(=O)OCC)C(=O)OCC
not listed: [10] | [13] | [16] | [17] | [18] | [19] | [20]
inactive: all other assays above

CC(C)(C)CC(C)(C)c1ccc(O)c(-n2nc3ccccc3n2)c1
active: [4] 3.65 µM
not listed: [2] | [3] | [6] | [14] | [15] | [20]
inactive: all other assays above

C=C(C)C(=O)OCCC(F)(F)C(F)(F)C(F)(F)C(F)(F)C(F)(F)C(F)(F)F
not listed: [2] | [3] | [5] | [14] | [16] | [17] | [20]
inactive: all other assays above

FC(F)(I)C(F)(F)C(F)(F)C(F)(F)C(F)(F)C(F)(F)I
active: [4] 33.4 µM | [18] 20.5 µM | [8] 30 µM [middle of 5 runs]
inactive: [16] | [15]

O=C(/C=C/c1ccc(O)cc1)CC(=O)/C=C/c1ccc(O)cc1
inactive: [4] | [17] | [6] | [18] | [19]

CCCCCCCCCCCCN1CCCC1=O
inactive: [16] | [6] | [18] | [19] | [13]
active: [1] 31 µM | [4] 9.09 µM | [7] 31.8 µM | [8] 33.2 µM | [9] 32.7 µM | [20] 30.2 µM | [11] 29.4 µM | [12] 36.7 µM

c1ccc2c(c1)Cc1ccccc1-2
active: [18] 61.7 µM
not listed: [2] | [3] | [5] | [14] | [15] | [16] | [19]
inactive: all other assays above

ClC1=C(Cl)C(Cl)(Cl)C(Cl)=C1Cl
inactive: [16] | [4] | [17] | [6] | [18] | [19] | [13]
active: [1] 6.79 µM | [18] 17.5 µM | [7] 7.17 µM | [8] 8.21 µM | [9] 7.92 µM | [11] 9.46 µM | [12] 10.5 µM

COc1cc(CCC(=O)CC(=O)CCc2ccc(O)c(OC)c2)ccc1O
active: [4] 5.26 µM
inactive: [16] | [14] | [17] | [15] | [18] | [19] | [13]
